A selection: hits, their analogues and other compounds. The true share with any hit is near 13%.
USP17 inh: inhibitors of human USP17 deubiquitinase. A8MUK1. purified USP17, Ub-rhodamine cleavage fluorescence, 3 h. inhibition, % at 50 µM. 6.5% of 47,000 active. AID 1645855
USP8 inh: blocks human USP8 ubiquitin-rhodamine cleavage. 4.2% of 47,000 active. AID 1645853. purified USP8, Ub-rhodamine cleavage fluorescence, 30 min. P40818. inhibition, % at 20 µM
USP10 block: inhibitors of human USP10 deubiquitinase | Q14694 | purified USP10, Ub-rhodamine fluorescence, 60 min | inhibition, % at 20 µM | 1.1% of 47,000 active
Target sequence (Q14694 whole entry, looked up): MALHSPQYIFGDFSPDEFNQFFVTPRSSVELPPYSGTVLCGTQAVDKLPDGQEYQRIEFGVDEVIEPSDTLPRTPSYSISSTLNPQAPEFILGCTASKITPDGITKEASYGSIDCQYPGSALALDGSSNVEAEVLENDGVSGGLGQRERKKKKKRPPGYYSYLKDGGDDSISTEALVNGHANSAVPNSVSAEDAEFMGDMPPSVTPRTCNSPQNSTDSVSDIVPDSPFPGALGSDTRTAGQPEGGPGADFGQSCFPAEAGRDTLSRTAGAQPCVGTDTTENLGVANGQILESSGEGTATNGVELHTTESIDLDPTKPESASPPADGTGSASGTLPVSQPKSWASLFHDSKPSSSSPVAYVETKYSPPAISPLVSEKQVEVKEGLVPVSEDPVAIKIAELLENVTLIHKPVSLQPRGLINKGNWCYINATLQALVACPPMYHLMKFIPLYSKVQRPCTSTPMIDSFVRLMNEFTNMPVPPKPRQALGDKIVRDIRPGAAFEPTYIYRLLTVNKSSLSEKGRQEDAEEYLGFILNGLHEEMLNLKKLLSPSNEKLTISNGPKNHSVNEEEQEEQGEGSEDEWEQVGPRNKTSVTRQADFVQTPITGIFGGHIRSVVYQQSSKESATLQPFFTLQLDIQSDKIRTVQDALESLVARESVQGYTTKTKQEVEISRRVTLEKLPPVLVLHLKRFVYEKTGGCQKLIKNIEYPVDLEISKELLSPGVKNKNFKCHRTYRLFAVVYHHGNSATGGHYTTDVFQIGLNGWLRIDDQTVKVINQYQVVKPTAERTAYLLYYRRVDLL
USP30 inh: human USP30 deubiquitinase inhibition. inhibition, % at 25 µM. 5.3% of 47,000 active. purified USP30, Ub-rhodamine cleavage fluorescence
USP28 block: blocks human USP28 ubiquitin-rhodamine cleavage. Q96RU2. purified USP28, Ub-rhodamine cleavage fluorescence, 30 min. inhibition, % at 25 µM. 3% of 47,000 active. AID 1645857
Numbers without * were called inactive; i = inactive; . = no result shown. No stated cut-off is given here; in the data, active means inhibition above about 30%; inactive means the rest.

SMILES	USP17 inh	USP8 inh	USP10 block	USP30 inh	USP28 block
COc1ccc(CCNC(=O)CSc2nnc(CNC(=O)COc3ccc(Cl)cc3)o2)cc1OC	46*	19	2	34*	25
Cn1cc(CCCC(=O)NCc2cccc(Cl)c2)c2ccccc21	-26	7	7	-12	-4
Cc1ccc(C)c(N2C(=O)CN(S(C)(=O)=O)CC2(C)C(=O)NC2CCCCC2)c1 (stereo unspecified)	5	7	1	10	5
COc1ccc(OCC(=O)Nc2ccc(C)c(OCc3cc(=O)n4ccccc4n3)c2)cc1	50*	-11	-5	-56	-13
CCOc1ccc(-c2nnc(-c3cnc4onc(C5CCCC5)c4c3)o2)cc1	2	28	32*	1	0
CCOC(=O)c1c(C)oc2ncnc(Nc3cccc(OC)c3)c12	11	-7	0	11	1
Cc1noc(C2(NC(=O)c3cccc(F)c3)CCCCC2)n1	0	-1	-1	-7	-9
O=C(Nc1cccc(F)c1)c1c(O)c2cnn(Cc3ccccc3)c2[nH]c1=O	4	61*	11	-1	-1
Cc1ccc(O)c(NC(=O)c2cc(C(C)C)on2)c1	14	4	7	19	2
COc1cc2c(=O)n(Cc3ccccc3)c(=O)n(CC(=O)N3CCCc4ccccc43)c2cc1OC	25	20	28	34*	9
C=CCN1CC(=O)N2C(CCc3ccccc3)c3[nH]c4ccccc4c3C[C@@H]2C1=O (stereo partly specified)	.	21	7	30	10
O=C(NCc1ccccc1Cl)c1ccc(-c2ccc(N3CCCC3)nn2)cc1	42*	-8	5	-47	6
O=S(=O)(c1ccc(Cl)cc1)N(Cc1ccccc1)Cc1nnnn1-c1ccccc1	12	21	6	30*	20
Cc1csc2ncc(C(=O)NCCc3ccc(Cl)cc3)c(=O)n12	37*	0	5	26	14
CN(C)c1ncncc1N1CCC(C(=O)NCc2ccccc2)CC1	5	-1	-1	0	19
O=C(CSc1nnc(-c2cccc(Cl)c2)o1)N1CCCc2ccccc21	23	20	6	32*	23
O=C(CSc1nnc2n1CCN2c1ccccc1)Nc1ccc(OC(F)(F)F)cc1	24	21	2	29	9
COc1ccc(CNC(=O)c2ccc(S(=O)(=O)Nc3ccccc3F)cc2)cc1	25	12	7	31*	11
Cc1nn(-c2ccccc2)cc1-c1noc(C(=O)NCCCc2ccccc2)n1	21	20	8	32*	18
CCN(C(=O)c1cccc(-n2nc(C)cc2C)c1)[C@H]1C[C@@H](c2ccccc2)OC2(CCNCC2)C1	-9	-29	1	34*	12
CS(=O)(=O)N1CCN(Cc2ccc(=O)n(CC3CC3)c2)CC1	22	48*	-2	-16	0
O=S(=O)(Nc1nc2ccc(S(=O)(=O)N3CCCC3)cc2s1)c1ccc(F)cc1	9	-2	14	-48	-7
CCc1cc2c(=O)n(Cc3ccco3)c(SCC(=O)Nc3ccccc3O)nc2s1	.	11	20	44*	13
O=C(NCc1nc2ccccc2[nH]1)c1cccc(S(=O)(=O)N2CCc3ccccc32)c1	31*	-61	7	59*	29
O=C(c1ccc(F)cc1)N1CCN(c2ncnc3c2nnn3Cc2ccccc2)CC1	8	0	0	.	.
SMILES	USP17 inh	USP8 inh	USP10 block	USP30 inh	USP28 block
Cc1cccc(NC(=O)c2cnc(N3CCCCC3)c3ccccc23)n1	10	36*	-3	-24	21
O=C(Cn1c(=O)n(CC(=O)NC2CCCC2)c(=O)c2ccccc21)Nc1ccc(Br)cc1	38*	9	5	41*	24
CC(C)c1ccc(NC(=O)COC(=O)c2ccc3[nH]c4c(c3c2)CCCC4)cc1	58*	17	4	-20	0
COc1cc(-c2ccno2)ccc1S(=O)(=O)Nc1ccc(C)c(F)c1	0	1	2	0	4
C=C1C(C)C(C)(O)OC12OC(=O)C=C2OC (stereo unspecified)	-1	-3	-4	0	-4
CC(C)NC(=O)N1CCC2(C1)c1ccccc1S(=O)(=O)N2CC1CC1 (stereo unspecified)	-8	-38	-2	-3	1
O=C(Cc1cccc(Cl)c1)NCCN1CCC(O)(c2cccc(F)c2)CC1	7	3	-2	34*	17
COc1ccccc1NC(=O)c1cc(S(=O)(=O)NC2CCCC(C)C2C)ccc1F (stereo unspecified)	3	7	7	20	8
O=C(Nc1ccc2c(c1)OCO2)c1c2c(nc3ccccc13)CCN(Cc1ccccc1)C2	-110	-46	-4	i	-127
Cc1cc(NC(=O)Cn2c(=O)n(CCCCCC(=O)NCc3ccc4c(c3)OCO4)c(=O)c3sccc32)n[nH]1	26	5	6	21	-4
O=C(Nc1nc2c(s1)CCCC2)c1cccc(Cl)c1Cl	16	15	6	-2	38*
O=C(Nc1cccc(Br)c1)c1cc(-c2cccnc2)n[nH]1	8	98*	37*	71*	43*
CC(C)Cc1nc2sc3c(SCC(=O)NC(c4ccccc4)c4ccccc4)ncnc3c2c2c1CCC2	0	-12	1	12	1
CCNC(=O)c1cn(-c2ccc(S(=O)(=O)N3CCCC(C)C3)cn2)cn1 (stereo unspecified)	44*	5	2	.	.
Cc1c(Cc2ccccc2)sc(NC(=O)c2ccc(Cl)cc2)c1C(N)=O	33*	-13	5	-33	-11
Cc1cncc(C2CCN(C(=O)CCc3cc(Cl)no3)CC2)n1	-7	-8	-4	-7	-7
CC1CCN(C(=O)c2cnc3ccccc3c2S(=O)(=O)c2ccc(Cl)cc2)CC1	19	5	8	38*	20
c1cncc(-c2n[nH]c(C3CCCNC3)n2)c1 (stereo unspecified)	8	10	4	10	4
CN1C(=O)C2(CCN(C(=O)Nc3ccc(F)cc3)C2)c2ccccc21 (stereo unspecified)	2	21	-1	-1	0
Cc1ccc(NC(=O)CCc2nc(CSc3nnc(-c4cccc(C)c4)o3)no2)cc1	1	-62	9	29	-4
COc1ccc(C(=O)N/C(=C/c2cccnc2)C(=O)Nc2ccc(F)cc2)cc1OC	-3	-1	-4	-15	-5
Cc1cc(C)c2c(NC(=O)c3cccc4ccccc34)nn(C)c2n1	49*	10	3	17	-4
Cc1cc(C)n(-c2ccc(C(=O)Nc3nc4c(s3)CN(C)CC4)cc2)n1	8	-13	-4	-295	-12
CCOc1ccc(NC(=O)Cn2cnc(S(=O)(=O)N3CCc4ccccc43)c2)cc1	80*	1	6	11	48*
Cc1cnc(C(=O)N2CCCC(c3ncc(Cc4ccccc4F)o3)C2)cn1 (stereo unspecified)	1	8	1	17	7

Compound activity as filed in PubChem BioAssay.
